The source made the active and inactive calls. How the source made its calls: active means hit-call score of the fitted dose curve at least 0.9, where 1 is the maximum; inactive means score below 0.9.
Experiments:
Conditions in all cases: mRNA level, 48 h; actives raise or lower the signal
[1] = read-out: DNA damage-inducible transcript 3 (DDIT3), DDIT3 (gene 1649); assay: LTEA_HepaRG_DDIT3: Life Technologies and Expression Analysis (LTEA) Assay for DNA damage-inducible transcript 3 (DDIT3) using HepaRG (AID 2283488)
Summary of the method: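 HepaRG plated 48 h, switched to serum-free induction medium, dosed 48 h (100 uM top, half-log, 8 pts, 0.5% DMSO, n=2); RNA isolated; DDIT3 by qRT-PCR; bidirectional curve fit vs DMSO.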

[2] = read-out: Pro-epidermal growth factor (Homo sapiens) (UniProt P01133); assay: LTEA_HepaRG_EGF: Life Technologies and Expression Analysis (LTEA) Assay for Epidermal growth factor (EGF) using HepaRG (AID 2283489)
Summary of the method: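 HepaRG cells (~100,000/well, 48 h pre-culture) exposed in duplicate for 48 h in serum-free induction medium to 8 half-log concentrations up to 100 uM in 0.5% DMSO. EGF mRNA by qRT-PCR, normalized to ACTB/GAPDH/POLR2A; bidirectional fit versus DMSO.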

[3] = read-out: Early growth response protein 1 (EGR1) transcription factor, EGR1 (gene 1958); assay: LTEA_HepaRG_EGR1: Life Technologies and Expression Analysis (LTEA) Assay for Early growth response protein 1 (EGR1) transcription factor using HepaRG (AID 2283490)
Summary of the method: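 Differentiated human HepaRG cells in serum-free induction medium were exposed in duplicate for 48 h to eight concentrations (top 100 uM, half-log steps) in 0.5% DMSO. EGR1 mRNA was quantified by qRT-PCR, normalized to ACTB, GAPDH and POLR2A, and fitted bidirectionally versus DMSO.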

[4] = read-out: Ezrin (EZR), EZR (gene 7430); assay: LTEA_HepaRG_EZR: Life Technologies and Expression Analysis (LTEA) Assay for Ezrin (EZR) using HepaRG (AID 2283491)
Summary of the method: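 EZR transcript levels came from Fluidigm qRT-PCR and were normalized to three housekeeping genes after 48 h chemical exposure of HepaRG cells. Dosing used an 8-point half-log series with a 100 uM top concentration in 0.5% DMSO, tested in duplicate; both directions were fitted versus vehicle.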

CYP3A5 (gene 1577) = assay: LTEA_HepaRG_CYP3A5: Life Technologies and Expression Analysis (LTEA) Assay for CYP3A5 using HepaRG (AID 2283493)
Summary of the method: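 HepaRG plated 48 h, switched to serum-free induction medium, chemicals added 48 h (max 100 uM, half-log, 0.5% DMSO). RNA isolated; CYP3A5 by TaqMan qRT-PCR. Gain/loss vs DMSO.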

[5] = read-out: Fatty Acid-Binding Protein 1 (FABP1), FABP1 (gene 2168); assay: LTEA_HepaRG_FABP1: Life Technologies and Expression Analysis (LTEA) Assay for Fatty Acid-Binding Protein 1 (FABP1) using HepaRG (AID 2283494)
Summary of the method: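 Differentiated human HepaRG cells were exposed in duplicate for 48 h in serum-free induction medium to 8-point half-log concentration series topping at 100 uM in 0.5% DMSO. FABP1 mRNA measured by TaqMan qRT-PCR, normalized to ACTB/GAPDH/POLR2A; bidirectional fit versus DMSO.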

[6] = read-out: Cytochrome P450 4A22 (Homo sapiens) (UniProt Q5TCH4); assay: LTEA_HepaRG_CYP4A22: Life Technologies and Expression Analysis (LTEA) Assay for Cytochrome P450 4A22 (CYP4A22) using HepaRG (AID 2283495)
Summary of the method: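 Differentiated HepaRG cells in serum-free induction medium exposed 48 h in duplicate to eight half-log concentrations up to 100 uM in 0.5% DMSO. CYP4A22 mRNA quantified by TaqMan qRT-PCR, normalized to ACTB, GAPDH and POLR2A; bidirectional fit versus DMSO.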

[7] = read-out: Cytochrome P450 7A1 (Homo sapiens) (UniProt P22680); assay: LTEA_HepaRG_CYP7A1: Life Technologies and Expression Analysis (LTEA) Assay for Cytochrome P450 7A1 (CYP7A1) using HepaRG (AID 2283496)
Summary of the method: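 HepaRG cells plated 48 h, then switched to serum-free induction medium and exposed in duplicate for 48 h to 8-point half-log series from 100 uM in 0.5% DMSO. CYP7A1 mRNA by qRT-PCR (TaqMan), normalized to ACTB/GAPDH/POLR2A; bidirectional fit versus DMSO.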

[8] = read-out: Glutathione S-Transferase (GSTA2), GSTA2 (gene 2939); assay: LTEA_HepaRG_GSTA2: Life Technologies and Expression Analysis (LTEA) Assay for Glutathione S-Transferase (GSTA2) using HepaRG (AID 2283497)
Summary of the method: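 Human HepaRG cells, plated 48 h, then exposed in serum-free induction medium for 48 h to eight half-log concentrations up to 100 uM in 0.5% DMSO, duplicate. GSTA2 mRNA by qRT-PCR, normalized to ACTB/GAPDH/POLR2A; bidirectional fit versus DMSO.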

[9] = read-out: Glutamate-cysteine ligase catalytic (GCLC), GCLC (gene 2729); assay: LTEA_HepaRG_GCLC: Life Technologies and Expression Analysis (LTEA) Assay for Glutamate-cysteine ligase catalytic (GCLC) using HepaRG (AID 2283498)
Summary of the method: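 Differentiated human HepaRG cells, plated 48 h then switched to serum-free induction medium, were exposed in duplicate for 48 h to 8 half-log concentrations topping at 100 uM in 0.5% DMSO. GCLC mRNA was quantified by qRT-PCR against ACTB, GAPDH and POLR2A.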

[10] = read-out: growth arrest and DNA damage 45 (GADD45G), GADD45G (gene 10912); assay: LTEA_HepaRG_GADD45G: Life Technologies and Expression Analysis (LTEA) Assay for growth arrest and DNA damage 45 (GADD45G) using HepaRG (AID 2283499)
Summary of the method: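 Differentiated human HepaRG cells, 48 h post-plating, exposed 48 h in serum-free induction medium to 8 half-log concentrations (top 100 uM, 0.5% DMSO) in duplicate. GADD45G mRNA measured by Fluidigm TaqMan qRT-PCR, normalized to ACTB, GAPDH, POLR2A; bidirectional fit versus DMSO.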

[11] = read-out: Glutamate-cysteine ligase regulatory (GCLM), GCLM (gene 2730); assay: LTEA_HepaRG_GCLM: Life Technologies and Expression Analysis (LTEA) Assay for Glutamate-cysteine ligase regulatory (GCLM) using HepaRG (AID 2283500)
Summary of the method: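 Cells were plated, cultured 48 h, switched to serum-free induction medium, then dosed in duplicate for 48 h at eight half-log concentrations up to 100 uM. RNA was then profiled by qRT-PCR; gain or loss versus DMSO was fitted.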

[12] = read-out: Glutathione S-transferase M3 (GSTM3), GSTM3 (gene 2947); assay: LTEA_HepaRG_GSTM3: Life Technologies and Expression Analysis (LTEA) Assay for Glutathione S-transferase M3 (GSTM3) using HepaRG (AID 2283501)
Summary of the method: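 Differentiated human HepaRG cells were exposed in duplicate for 48 h in serum-free induction medium, 8 points from 100 uM top in half-log steps, 0.5% DMSO. GSTM3 mRNA was measured by TaqMan qRT-PCR, normalized to ACTB, GAPDH and POLR2A; bidirectional fit versus DMSO.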

[13] = read-out: Heat shock 70 kDa protein 1 (HSPA1A), gene 3303; assay: LTEA_HepaRG_HSPA1A: Life Technologies and Expression Analysis (LTEA) Assay for Heat shock 70 kDa protein 1 (HSPA1A) using HepaRG (AID 2283502)
Summary of the method: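 Readout is HSPA1A transcript level by microfluidic qRT-PCR, normalized to three housekeeping genes and analysed for gain or loss of signal relative to 0.5% DMSO. Human HepaRG cultures received test chemicals for 48 h at up to 100 uM.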

[14] = read-out: Hypoxia-inducible factor 1-alpha (Homo sapiens) (UniProt Q16665); assay: LTEA_HepaRG_HIF1A: Life Technologies and Expression Analysis (LTEA) Assay for Hypoxia-inducible factor 1 (HIF1A) Trancription factor using HepaRG (AID 2283503)
Summary of the method: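 Differentiated HepaRG cells in serum-free induction medium exposed 48 h, in duplicate, to 8-point half-log series from 100 uM in 0.5% DMSO. HIF1A mRNA measured by TaqMan qRT-PCR, normalized to ACTB/GAPDH/POLR2A, fitted bidirectionally versus DMSO.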

[15] = read-out: 3-Hydroxy-3-Methylglutaryl-CoA Synthase 2 (HMGCS2), HMGCS2 (gene 3158); assay: LTEA_HepaRG_HMGCS2: Life Technologies and Expression Analysis (LTEA) Assay for 3-Hydroxy-3-Methylglutaryl-CoA Synthase 2 (HMGCS2) using HepaRG (AID 2283504)
Summary of the method: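 Human HepaRG cells in serum-free induction medium were exposed in duplicate for 48 h to 8-point half-log series from 100 uM top in 0.5% DMSO. HMGCS2 mRNA measured by TaqMan qRT-PCR, normalised to ACTB, GAPDH, POLR2A; bidirectional fit versus DMSO.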

HGF (gene 3082) = assay: LTEA_HepaRG_HGF: Life Technologies and Expression Analysis (LTEA) Assay for Hepatocyte Growth Facto (HGF) using HepaRG (AID 2283505)
Summary of the method: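 Differentiated HepaRG cells in serum-free induction medium exposed 48 h in duplicate, 8 half-log concentrations from 100 uM in 0.5% DMSO. HGF mRNA by qRT-PCR, normalised to ACTB, GAPDH, POLR2A; bidirectional fitting.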

[16] = read-out: Insulin Like Growth Factor 1 (IGF1), IGF1 (gene 3479); assay: LTEA_HepaRG_IGF1: Life Technologies and Expression Analysis (LTEA) Assay for Insulin Like Growth Factor 1 (IGF1) using HepaRG (AID 2283506)
Summary of the method: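 HepaRG, plated 48 h, then switched to serum-free induction media; test chemical 8-pt half-log from 100 uM (0.5% DMSO), duplicate, 48 h. Lysis in RLT, TaqMan qRT-PCR, norm. ACTB/GAPDH/POLR2A. Bidirectional fit vs DMSO.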

[17] = read-out: Intercellular Adhesion Molecule 1 (ICAM1), ICAM1 (gene 3383); assay: LTEA_HepaRG_ICAM1: Life Technologies and Expression Analysis (LTEA) Assay for Intercellular Adhesion Molecule 1 (ICAM1) using HepaRG (AID 2283507)
Summary of the method: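 Differentiated human HepaRG cells in serum-free induction medium exposed 48 h in duplicate to 8 half-log concentrations (top 100 uM, 0.5% DMSO). ICAM1 mRNA quantified by TaqMan qRT-PCR, normalized to ACTB, GAPDH and POLR2A; bidirectional fitting versus DMSO.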

Measured: AC50

Chain of Hypoxia-inducible factor 1-alpha (Homo sapiens) (Q16665 whole entry, looked up): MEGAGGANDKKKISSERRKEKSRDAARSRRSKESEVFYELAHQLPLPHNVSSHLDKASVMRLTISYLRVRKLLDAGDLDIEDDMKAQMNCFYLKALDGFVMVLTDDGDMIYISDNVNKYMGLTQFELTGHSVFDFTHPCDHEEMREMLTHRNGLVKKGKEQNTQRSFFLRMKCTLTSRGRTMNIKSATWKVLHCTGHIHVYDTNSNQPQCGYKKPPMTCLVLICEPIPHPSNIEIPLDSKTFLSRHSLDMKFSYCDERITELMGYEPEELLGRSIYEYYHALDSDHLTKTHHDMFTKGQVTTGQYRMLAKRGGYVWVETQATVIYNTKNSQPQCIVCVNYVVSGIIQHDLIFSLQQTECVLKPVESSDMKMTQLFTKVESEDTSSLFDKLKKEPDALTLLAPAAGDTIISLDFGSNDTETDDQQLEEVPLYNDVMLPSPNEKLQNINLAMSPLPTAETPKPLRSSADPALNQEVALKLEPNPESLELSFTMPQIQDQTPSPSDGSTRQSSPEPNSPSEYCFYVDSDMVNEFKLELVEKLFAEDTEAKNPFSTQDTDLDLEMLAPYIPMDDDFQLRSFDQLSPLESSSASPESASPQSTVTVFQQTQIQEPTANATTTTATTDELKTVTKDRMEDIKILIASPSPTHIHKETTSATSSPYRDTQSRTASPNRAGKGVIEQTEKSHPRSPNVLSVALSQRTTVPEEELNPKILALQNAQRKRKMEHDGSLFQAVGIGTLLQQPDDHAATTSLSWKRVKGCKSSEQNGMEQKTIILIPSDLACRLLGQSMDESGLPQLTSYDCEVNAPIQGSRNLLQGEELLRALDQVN

Cc1ccc(C)c(C)c1
inactive: all assays above

COCCOCCOC
active: [1] 1.38 µM | [2] 1.09 µM | [9] 2.1 µM | [11] 0.925 µM | [12] 2.14 µM | [14] 9.92 µM | [17] 0.87 µM
not listed: [7] | [13] | HGF (gene 3082)
inactive: all other assays above

COc1cc(-c2nc(NC(=O)c3cc4cc(C)cc(C)c4n3CC(=O)O)sc2CCC2CCCCC2)c(OC)cc1Cl
active: [1] 10.9 µM | [2] 29.1 µM | [3] 42.2 µM | [4] 19.8 µM | CYP3A5 (gene 1577) 9.6 µM | [5] 4.12 µM | [6] 6.57 µM | [7] 4.44 µM | [8] 7.06 µM | [10] 3.17 µM | [11] 19.4 µM | [12] 3.86 µM | [13] 11.1 µM | [14] 11 µM | [15] 6.61 µM | HGF (gene 3082) 6.32 µM | [16] 6.45 µM
inactive: [17]

Source: PubChem BioAssay (EPA / NIEHS)
